Laboratory results: article PMC5540273 (PLoS ONE, 2017)

Key:
Conditions in all cases: concentration: 1 μM,replicates: in singlicate; n = 1
FGFR1 = system: FGFR1
FGFR2 = system: FGFR2
FGFR3 = system: FGFR3
FGFR4 = system: FGFR4
FGR = system: FGR
FLT1 = system: FLT1
FLT3-autoinhibited = system: FLT3-autoinhibited
FLT3 = system: FLT3
FLT4 = system: FLT4
FRK = system: FRK
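Note: KINOMEscan kinase panel screen.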

Structure (SMILES)	%Inh (FGFR1) [%]	%Inh (FGFR2) [%]	%Inh (FGFR3) [%]	%Inh (FGFR4) [%]	%Inh (FGR) [%]	%Inh (FLT1) [%]	%Inh (FLT3-autoinhibited) [%]	%Inh (FLT3) [%]	%Inh (FLT4) [%]	%Inh (FRK) [%]
COC(=O)c1cccc(NC(=O)NC2CCN(c3ccnc(NCc4ccc(F)cc4)n3)CC2)c1 [GSK1379860]	3	27	11	0	11	42	24	0	38	16
OCCn1cc(-c2cnc3nnn(Cc4ccc5ncccc5c4)c3n2)cn1	0	0	0	0	5	0	0	0	0	0
CC(C(=O)NC1CCN(c2ccnc(Nc3ccc(F)cc3)n2)C1)c1ccc(Cl)cc1 (stereo not shown) [GSK1379713]	0	11	9	0	0	33	0	8	0	0
CN(c1cccc(CNc2nc(Nc3ccc4c(c3)CC(=O)N4)ncc2C(F)(F)F)c1)S(C)(=O)=O	26	31	11	0	25	35	39	98.7	38	0
COc1cccc(CNC(=O)NC2CCN(c3ccnc(Nc4cc(OC)c(OC)c(OC)c4)n3)C2)c1 (stereo not shown) [GSK1379765]	0	49	23	2	18	26	14	47	23	21
NC(=O)Nc1sc(-c2ccc(F)cc2)cc1C(N)=O [GW789449]	36	7	10	0	45	28	5	50	31	0
C[C@@H]1CNc2c(sc3ccc4nc(-c5ccncc5)ccc4c23)C(=O)N1	9	0	0	26	40	3	0	0	4	10
Cn1ccc2ncnc(Oc3ccc(NC(=O)Nc4cnn(C(C)(C)C)c4)c(Cl)c3)c21		14	1	0	10	97.4	8	99.2	98.3	70
